This note sets out measurements from article PMC4081100, “A DNA-binding-site landscape and regulatory network analysis for NAC transcription factors in Arabidopsis thaliana”.

Assay in all cases: universal protein binding microarray (PBM); transcription factors of Arabidopsis thaliana; high values mean tight binding
Conditions in all cases: protein: recombinant; tags: GST; chain copies: 2; dsDNA, one strand shown

One test has as its target T1, GST-ANAC092(1-176) (Arabidopsis thaliana, UniProt Q9FKA0 1-176).
T1 sequence: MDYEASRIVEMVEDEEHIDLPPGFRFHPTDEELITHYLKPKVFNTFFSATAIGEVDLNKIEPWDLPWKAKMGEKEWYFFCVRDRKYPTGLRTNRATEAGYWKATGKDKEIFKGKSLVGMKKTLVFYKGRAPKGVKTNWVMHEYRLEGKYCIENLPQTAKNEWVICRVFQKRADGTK
The essentials: (§1)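 GST-tagged NAC-domain, full-length or DNA-binding-domain proteins were induced in cells, with zinc acetate added for zinc-finger proteins. They were purified on glutathione–Sepharose 4B and quantified by A280 or anti-GST western blot. Each was applied at 200 to 500 nM final, in duplicate, to custom all-10-mer Agilent 4 × 180K arrays made double-stranded by primer extension, with gapped and ungapped 8-mers scored. Binding is the normalised enrichment score (E-score).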

In another test the target is GST-NTL6(1-168) (Arabidopsis thaliana, UniProt Q9SCK6 1-168). The essentials: as §1
In the next test the target is T2, GST-ANAC019 NAC domain (Arabidopsis thaliana, UniProt Q9C932 14-162).
T2 sequence: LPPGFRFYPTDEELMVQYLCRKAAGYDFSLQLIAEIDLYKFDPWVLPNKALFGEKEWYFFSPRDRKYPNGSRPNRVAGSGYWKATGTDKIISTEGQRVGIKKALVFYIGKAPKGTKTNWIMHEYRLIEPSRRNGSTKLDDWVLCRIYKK
The essentials: as §1

In the next test the target is T3, GST-ANAC055(1-171) (Arabidopsis thaliana, UniProt Q9LDY8 1-171).
T3 sequence: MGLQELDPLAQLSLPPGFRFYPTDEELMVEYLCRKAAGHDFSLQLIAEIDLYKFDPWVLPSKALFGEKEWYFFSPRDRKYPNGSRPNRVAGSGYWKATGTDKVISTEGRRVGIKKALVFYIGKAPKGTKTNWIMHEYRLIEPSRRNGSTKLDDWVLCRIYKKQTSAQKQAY
The essentials:
as §1

The next test concerns the target T4, GST-ATAF1 NAC domain (Arabidopsis thaliana, UniProt Q39013 7-158).
T4 sequence: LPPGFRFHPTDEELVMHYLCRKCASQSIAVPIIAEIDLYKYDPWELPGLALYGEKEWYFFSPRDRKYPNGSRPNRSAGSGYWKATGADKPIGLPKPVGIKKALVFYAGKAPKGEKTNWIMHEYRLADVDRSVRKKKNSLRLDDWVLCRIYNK
The essentials: as §1

The target of test [1] is T5, GST-ANAC092(1-285) full length (Arabidopsis thaliana, UniProt Q9FKA0 1-285).
T5 sequence: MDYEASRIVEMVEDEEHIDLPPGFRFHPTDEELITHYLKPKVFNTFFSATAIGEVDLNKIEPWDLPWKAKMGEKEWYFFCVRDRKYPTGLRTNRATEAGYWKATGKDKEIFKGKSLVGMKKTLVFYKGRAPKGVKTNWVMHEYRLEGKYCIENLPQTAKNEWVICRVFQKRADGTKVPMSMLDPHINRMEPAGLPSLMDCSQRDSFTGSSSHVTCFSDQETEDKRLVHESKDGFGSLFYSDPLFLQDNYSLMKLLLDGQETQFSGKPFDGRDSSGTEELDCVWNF
The essentials:
as §1

Another test deals with T6, GST-NAP(1-166) (Arabidopsis thaliana, UniProt O49255 1-166).
T6 sequence: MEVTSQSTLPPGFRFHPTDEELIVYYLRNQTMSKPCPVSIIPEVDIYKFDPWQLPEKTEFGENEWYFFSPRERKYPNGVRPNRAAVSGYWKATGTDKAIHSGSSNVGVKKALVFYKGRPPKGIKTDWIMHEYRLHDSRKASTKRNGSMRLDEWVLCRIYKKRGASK
The essentials: as §1

For a further test, the target named is T7, GST-NST2(1-184) (Arabidopsis thaliana, UniProt Q9M274 1-184).
T7 sequence: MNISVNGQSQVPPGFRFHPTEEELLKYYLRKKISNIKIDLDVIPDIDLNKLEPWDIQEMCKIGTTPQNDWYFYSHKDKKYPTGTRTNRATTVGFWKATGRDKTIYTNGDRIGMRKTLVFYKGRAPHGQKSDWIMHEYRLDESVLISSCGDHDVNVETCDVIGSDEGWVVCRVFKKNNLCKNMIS
The essentials:
as §1

In a further test the target is T8, GST-NTL8 NAC domain (Arabidopsis thaliana, UniProt Q9XIN7 14-156).
T8 sequence: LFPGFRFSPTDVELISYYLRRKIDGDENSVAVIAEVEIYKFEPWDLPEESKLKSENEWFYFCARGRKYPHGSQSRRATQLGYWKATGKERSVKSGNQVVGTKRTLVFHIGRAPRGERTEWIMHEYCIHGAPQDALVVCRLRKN
The essentials: as §1

Another test has as its target T9, GST-SND1(1-203) (Arabidopsis thaliana, UniProt Q9LPI7 1-203).
T9 sequence: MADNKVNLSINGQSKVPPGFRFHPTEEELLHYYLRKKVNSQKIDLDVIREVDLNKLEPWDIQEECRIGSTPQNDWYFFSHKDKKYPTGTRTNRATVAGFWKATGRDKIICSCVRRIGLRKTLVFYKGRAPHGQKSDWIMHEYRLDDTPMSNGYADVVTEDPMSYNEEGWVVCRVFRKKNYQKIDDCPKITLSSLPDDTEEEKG
The essentials:
as §1

Another test concerns the target T10, GST-VND3 NAC domain (Arabidopsis thaliana, UniProt Q9FH59 12-162).
T10 sequence: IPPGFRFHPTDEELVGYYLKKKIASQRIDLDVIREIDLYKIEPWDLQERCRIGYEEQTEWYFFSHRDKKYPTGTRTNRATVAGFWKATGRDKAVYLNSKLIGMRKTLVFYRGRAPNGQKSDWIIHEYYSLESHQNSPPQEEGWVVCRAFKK
The essentials:
as §1

A further test deals with T11, GST-VND7 NAC domain (Arabidopsis thaliana, UniProt Q9C8W9 9-158).
T11 sequence: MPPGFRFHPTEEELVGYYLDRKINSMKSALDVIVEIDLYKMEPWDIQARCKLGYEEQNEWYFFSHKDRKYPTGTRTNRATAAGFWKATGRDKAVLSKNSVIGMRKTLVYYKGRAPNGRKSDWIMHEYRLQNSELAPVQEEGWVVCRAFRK
The essentials:
as §1

Sequence of GST-NTL6(1-168) (Q9SCK6 1-168): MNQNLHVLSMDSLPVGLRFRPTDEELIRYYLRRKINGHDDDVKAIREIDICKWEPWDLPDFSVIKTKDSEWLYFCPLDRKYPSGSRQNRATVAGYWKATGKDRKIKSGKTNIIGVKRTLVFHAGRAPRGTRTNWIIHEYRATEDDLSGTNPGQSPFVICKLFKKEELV

Consider ACGCAACT, for which the binding signal with GST-ANAC092(1-176) came to 0.472 E-score; in the test with GST-NTL6(1-168), 0.105 E-score; with GST-ANAC019 NAC domain, 0.477 E-score; in the test with GST-ANAC055(1-171), 0.433 E-score; with GST-ATAF1 NAC domain, 0.416 E-score; in test [1], 0.472 E-score. In addition, the binding signal in the test with GST-NAP(1-166) came to 0.478 E-score; with GST-NST2(1-184), 0.39 E-score; with GST-NTL8 NAC domain, 0.0824 E-score; in the test with GST-SND1(1-203), 0.422 E-score; with GST-VND3 NAC domain, 0.462 E-score; with GST-VND7 NAC domain, 0.462 E-score.

ACGCAAGT: the binding signal turned out to be 0.424 E-score with GST-ANAC092(1-176); 0.121 E-score with GST-NTL6(1-168); 0.277 E-score with GST-ANAC019 NAC domain; 0.295 E-score in the test with GST-ANAC055(1-171); 0.295 E-score with GST-ATAF1 NAC domain; 0.444 E-score in test [1]. Moreover, the binding signal with GST-NAP(1-166) was determined as 0.356 E-score; in the test with GST-NST2(1-184), 0.291 E-score; in the test with GST-NTL8 NAC domain, 0.0671 E-score; in the test with GST-SND1(1-203), 0.406 E-score; in the test with GST-VND3 NAC domain, 0.375 E-score; with GST-VND7 NAC domain it was 0.366 E-score.

GTTACGTA: the binding signal with GST-ANAC092(1-176) was determined as 0.463 E-score; with GST-NTL6(1-168), 0.214 E-score; with GST-ANAC019 NAC domain it was 0.482 E-score; with GST-ANAC055(1-171) it was 0.473 E-score; with GST-ATAF1 NAC domain, 0.463 E-score; in test [1], 0.456 E-score. Moreover, the binding signal with GST-NAP(1-166) was 0.483 E-score; in the test with GST-NST2(1-184) it was 0.337 E-score; in the test with GST-NTL8 NAC domain it was 0.319 E-score; in the test with GST-SND1(1-203), 0.442 E-score; in the test with GST-VND3 NAC domain, 0.471 E-score; with GST-VND7 NAC domain it was 0.477 E-score.

Take CACGGAAG: the binding signal is 0.372 E-score in the test with GST-ANAC092(1-176); 0.0727 E-score in the test with GST-NTL6(1-168); 0.471 E-score in the test with GST-ANAC019 NAC domain; 0.435 E-score with GST-ANAC055(1-171); 0.343 E-score in the test with GST-ATAF1 NAC domain; 0.403 E-score in test [1]. Besides, the binding signal with GST-NAP(1-166) came out at 0.367 E-score; in the test with GST-NST2(1-184), 0.12 E-score; in the test with GST-NTL8 NAC domain it was 0.129 E-score; with GST-SND1(1-203) it was 0.164 E-score; with GST-VND3 NAC domain, 0.435 E-score; in the test with GST-VND7 NAC domain, 0.428 E-score.

Regarding CGTTTCCC, the binding signal stood at 0.244 E-score with GST-ANAC092(1-176); 0.14 E-score in the test with GST-NTL6(1-168); 0.176 E-score with GST-ANAC019 NAC domain; 0.176 E-score with GST-ANAC055(1-171); 0.108 E-score with GST-ATAF1 NAC domain; 0.274 E-score in test [1]. Besides, the binding signal is 0.28 E-score in the test with GST-NAP(1-166); 0.0635 E-score in the test with GST-NST2(1-184); 0.422 E-score in the test with GST-NTL8 NAC domain; 0.265 E-score with GST-SND1(1-203); 0.179 E-score in the test with GST-VND3 NAC domain; 0.186 E-score in the test with GST-VND7 NAC domain.

For the sequence ACGTAATA, the binding signal with GST-ANAC092(1-176) was 0.425 E-score; with GST-NTL6(1-168), 0.176 E-score; with GST-ANAC019 NAC domain it was 0.351 E-score; with GST-ANAC055(1-171), 0.375 E-score; in the test with GST-ATAF1 NAC domain, 0.276 E-score; in test [1], 0.434 E-score. Also, the binding signal in the test with GST-NAP(1-166) worked out at 0.346 E-score; with GST-NST2(1-184), 0.298 E-score; in the test with GST-NTL8 NAC domain, 0.142 E-score; with GST-SND1(1-203) it was 0.387 E-score; with GST-VND3 NAC domain, 0.377 E-score; in the test with GST-VND7 NAC domain it was 0.273 E-score.
